Molecules are shown by their SMILES. Values joined by “and” are separate entries in the source; they are usually repeats but may differ in a detail not shown here. Identical values can stand only once. Records with an inconclusive call do not appear. Active and inactive are the calls of the source. The call rests on the fitted dose curve; in most records, active means well fitted cell-killing curve with a large enough effect in the repeat runs; inconclusive means weak or mixed curves; inactive means flat fitted curve, though single readings scatter.
On the % scale 0 is the no-effect control and ±100 the full control effect; potency means the concentration at half of the fitted maximal effect.

A short description of the experiment: qHTS assay to identify small molecule antagonists of the TGF-beta/Smad signaling pathway - cell viability counter screen (AID 1346824). Further: nearly all actives have a fitted effect of over 50% in size. To be noted: SBE-bla HEK293T viability, CellTiter-Glo luminescence; series mostly up to 76.8 µM; viability change, negative = cytotoxic: at the top concentration. The text has this:
U.S. Tox21 Program National Center for Advancing Translational Sciences [NCATS] NIH Chemical Genomics Center [NCGC] U.S. Environmental Protection Agency [EPA] National Institutes of Environmental Health Sciences [NIEHS] National Toxicology Program [NTP] U.S. Food and Drug Administration [FDA] Tox21 Assay Overview: Transforming growth factor beta (TGF-beta) superfamily consists of a large number of structurally related dimeric proteins that act as hormones or local mediators in regulating a wide range of biological functions. This superfamily includes TGF-betas themselves, the bone morphogenetic proteins (BMPs) and the activins. These ligands induce oligomerization of serine/threonine receptor kinases and phosphorylate the cytoplasmic signaling molecules of Smad protein family. CellSensor SBE-bla HEK 293T cell line (Life Technologies, Carlsbad, CA), responsive to TGF-beta was used to screen Tox21 10K compound library for identification of agonists/antagonists of the Smad signaling pathway. This cell line contains a beta-lactamase reporter gene under control of the Smad binding element (SBE) stably integrated into HEK 293T cells. Also cytotoxicity of the compounds was tested in parallel by measuring the cell viability using CellTiter-Glo assay system in the same wells.
Tox21 Assay Protocol Summary: SBE-bla HEK 293T cells were dispensed at 4,000/well in 5 uL of assay medium into black wall/clear-bottom 1536-well plates using a Multidrop Combi (ThermoFisher Scientific, Waltham, MA) dispenser. After the assay plates were incubated at 37 C and 5% CO2 for an overnight, 23 nL of compounds dissolved in DMSO, positive controls or DMSO only was transferred to the assay plate by a Pintool station (Kalypsys, San Diego, CA). Compound transfer was followed by the addition of 1 uL of 0.25 ng/mL TGF-beta1 or assay buffer using two separate tips of Flying Reagent Dispenser (FRD, Aurora Discovery, San Diego, CA). The assay plates were incubated at 37 C and 5% CO2 for 5 hr. One uL of LiveBLAzer B/G FRET substrate (Life Technologies) was added using a Flying Reagent Dispenser (FRD, Aurora Discovery, San Diego, CA) and the plates were incubated at room temperature for 2 hr. Fluorescence intensity (405 nm excitation, 460 nm and 530 nm emissions) was measured using an Envision plate reader (PerkinElmer, Shelton, CT). For cytotoxicity read, 4 uL of CellTiter-Glo reagent (Promega Corporation, Madison, WI) was added to each well of the assay plates using FRD. After 30 min incubation at room temperature, the luminescence intensity was measured using ViewLux plate reader (PerkinElmer).
For the compound `C=C(C)C(=O)[O][Sn]([CH2]CCC)([CH2]CCC)[CH2]CCC`, the Potency was 1.38 µM (active).

Consider `CNC(=O)CSP(=O)(OC)OC`, for which the “viability change, negative = cytotoxic” value was 4.36% (inactive).

Take `COC(=O)c1cc(Oc2ccc(Cl)cc2Cl)ccc1[N+](=O)[O-]`: the “viability change, negative = cytotoxic” value is -10.1% (inactive).

In the case of `N#Cc1ccc(N(CC(N)=O)CC(F)(F)F)cc1C(F)(F)F`, the “viability change, negative = cytotoxic” value was 0.757% (inactive).

As to `CCOP(=S)(OCC)Oc1cc(C)nc(N(CC)CC)n1`, the “viability change, negative = cytotoxic” value is -17.3% (inactive).

On to `O=C1C[C@@H]2OCC=C3CN4CC[C@]56c7ccccc7N1[C@H]5[C@H]2[C@H]3C[C@H]46`, for which the “viability change, negative = cytotoxic” value is 0.876% [at 35.3 µM] (inactive).

On to `COc1c2c(cc3c1OCO3)CCN(C)C2`, for which the “viability change, negative = cytotoxic” value was 4.36% [at 35.3 µM] (inactive).

Take `Nc1cc(Cl)ccc1Cl`: the “viability change, negative = cytotoxic” value was -1.86% (inactive).

With `CN1C2CCC(C)(C)C1CC(OC(=O)C(O)(c1cccs1)c1cccs1)C2` (stereo not given), the “viability change, negative = cytotoxic” value is -1.93% [at 35.3 µM] (inactive).

Regarding `CCC(C)c1cccc(C(C)CC)c1O` (stereo not given), the “viability change, negative = cytotoxic” value is 3.96% (inactive).

For `ClC1=C(Cl)[C@]2(Cl)[C@H]3[C@H]([C@@H]4C=C[C@H]3C4)[C@@]1(Cl)C2(Cl)Cl`, the Potency entry is “inactive”.

For `CC#C[C@]1(O)CC[C@H]2[C@@H]3C[C@H](C)C4=CC(=O)CC[C@]4(C)[C@H]3CC[C@@]21C`, the “viability change, negative = cytotoxic” value was 1.86% [at 35.3 µM] (inactive).

With `CCN(CC)Cc1nccn1-c1ccc([N+](=O)[O-])cc1C(=O)c1ccccc1Cl`, the “viability change, negative = cytotoxic” value was -0.597% [at 35.3 µM] (inactive).

On to `COC(=O)/C=C(\C)OP(=O)(OC)OC`, for which the Potency is 0.174 µM (active).

In the case of `Clc1ccc(C(c2ccc(Cl)cc2)C(Cl)Cl)cc1`, the Potency result is “inactive”.

For the compound `Oc1ccc2[nH]cc(CCCCN3CC=C(c4ccccc4)CC3)c2c1`, the “viability change, negative = cytotoxic” value was -2.41% [at 35.3 µM] (inactive).

Take `NC1CCC(CC2CCC(N)CC2)CC1` (stereo not given): the “viability change, negative = cytotoxic” value is 13.5% (inactive).

With `CCCCn1cc[n+](C)c1.[Cl][Fe-]([Cl])([Cl])[Cl]`, the “viability change, negative = cytotoxic” value is -3.17% (inactive).

Regarding `C=CCBr`, the “viability change, negative = cytotoxic” value was 18.7% (inactive).

For the compound `CCO/N=C(\CC)C1=C(O)CC(c2c(C)cc(C)cc2C)CC1=O` (stereo not given), the “viability change, negative = cytotoxic” value is -1.79% (inactive).

With `C[C@@H]1CC2=CC(=O)CC[C@@H]2[C@H]2CC[C@@]3(C)[C@@H](CC[C@]3(C)O)[C@@H]21`, the “viability change, negative = cytotoxic” value was 3.01% [at 35.3 µM] (inactive).

As to `CC(C)C(Br)C(=O)NC(N)=O` (stereo not given), the “viability change, negative = cytotoxic” value is -10.9% [at 35.3 µM] (inactive).

For the compound `CCC1(CC)C(=O)N=C(O)NC1=O`, the “viability change, negative = cytotoxic” value is 2.01% (inactive).

As for `O=[N+]([O-])[O-].[Tl+]`, the “viability change, negative = cytotoxic” value was -7.85% (inactive).

In the case of `Cc1ccc(C)c2ccccc12`, the “viability change, negative = cytotoxic” value was 3.25% (inactive).

As to `CCCCc1ccccc1`, the “viability change, negative = cytotoxic” value is 3.83% (inactive).

For `O=S(=O)(O)F`, the “viability change, negative = cytotoxic” value was -0.51% (inactive).

As to `c1ccc(Nc2ccc(Nc3ccccc3)cc2)cc1`, the “viability change, negative = cytotoxic” value is -21% (inactive).

With `CCOP(=S)(OCC)SC(CCl)N1C(=O)c2ccccc2C1=O` (stereo not given), the “viability change, negative = cytotoxic” value is -6.61% (inactive).

Regarding `N#Cc1sc2c(=O)c3ccccc3c(=O)c=2sc1C#N`, the Potency is 49 µM (active).

In the case of `CCC[CH2][Sn]([CH2]CCC)([O]C(C)=O)[O]C(C)=O`, the “viability change, negative = cytotoxic” value is -23.4% (inactive).

For `CC1CN1` (stereo not given), the “viability change, negative = cytotoxic” value is 4.84% (inactive).

Take `O=C(O)[C@H](O)[C@@H](O)C(=O)O`: the “viability change, negative = cytotoxic” value is 1.31% (inactive).

As to `CC(C)c1c(CN(C)C(C)Cc2ccccc2)n(C)n(-c2ccccc2)c1=O` (stereo not given), the “viability change, negative = cytotoxic” value was -7.27% [at 35.3 µM] (inactive).

In the case of `[O]=[Cr](=[O])([OH])[O][Cr](=[O])(=[O])[OH]`, the Potency was 27.8 µM (active) and 24.5 µM (active).

With `CC(=O)[O-].CC(=O)[O-].O.O.O.[Pb+2]`, the “viability change, negative = cytotoxic” value was -8.42% (inactive).

With `COP(=O)(OC)Oc1ccc([N+](=O)[O-])cc1`, the “viability change, negative = cytotoxic” value is -18.4% (inactive).

Consider `Cc1ccc([N+](=O)[O-])[c]2c1[O][Hg]2`, for which the Potency was 19 µM (active).

On to `O.O.O.O.O.O.O.O=S(=O)([O-])[O-].[Co+2]`, for which the “viability change, negative = cytotoxic” value is 0.442% (inactive).

Consider `O=C(NC(=O)c1ccccc1Cl)Nc1ccc(OC(F)(F)F)cc1`, for which the “viability change, negative = cytotoxic” value was -10.7% (inactive).

The record behind these values is PubChem BioAssay (Tox21).
